HCMV antiviral – inhibitors of human cytomegalovirus. HFF cells, HCMV-luciferase reporter, 72 h; active compounds read low. activity change, negative = inhibition, % at 57.5 µM. hit rate 4.5% among 410,000. AID 1259415; in the data active means activity change below about -60%; inconclusive means no clear call, values can overlap the other calls; inactive means above about -39%
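Two compound doses tested in HFFs infected with HCMV-luciferase, MOI 1 PFU/cell, 72 h at 37C. Lysate luminescence read with OneGlo; data normalized against buffer-only and 10uM Salinomycin inhibitor controls.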
Marburg entry inh – inhibitors of Marburg virus binding or cell entry | Potency, µM (titrated, usually from 37.8 µM), inactives show top-dose activity change, negative = inhibition, actives largely listed as inhibitors | hit rate 1.8% among 300,000 | Marburg virus pseudotyped entry inhibition, cell reporter; calls by dose curve; tested in HEK293 cells; further: potency means the concentration at half of the fitted maximal effect
FMDV inh – antivirals against foot and mouth disease virus; FMDV antiviral cell-based qHTS; Potency, µM (doses to about 57.9 µM), for inactives: top-dose activity change, negative = inhibition, usual class: inhibitors; hit rate 1.2% among 410,000; AID 1159524; calls by dose curve; tested in HEK293T cells; further: read-out not given here; potency means the concentration at half of the fitted maximal effect; nearly all actives have a fitted effect of over 45% in size
HCV inh – HCV inhibition | Huh7.5.1 HCVcc-Cre infection, luciferase reporter, 44 h | Potency, µM (top dose mostly 41.8 µM), for the others: top-dose activity change, negative = inhibition, actives largely listed as inhibitors | hit rate 3.4% among 340,000; active means well fitted inhibition curve with a large enough effect; inconclusive means small, poorly fitted or top-dose-only effect, or another doubt; inactive means no such curve, though single readings can be large or run the other way; further: potency means the concentration at half of the fitted maximal effect
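Infectious HCVcc-Cre (~0.5 moi) was added to cells just after compound, with cells seeded 4 h earlier at 1,000 per well. Luciferase activity after 44 h culture reported infection; substrate was incubated 15 min at room temperature before reading.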
LASV entry inh – inhibitors of Lassa virus binding or cell entry | AID 540256 | hit rate 1.2% among 300,000 | Potency, µM (titrated, usually from 37.9 µM), for the others: at the highest dose activity change, negative = inhibition, most hits filed as inhibitors | Lassa virus pseudotype entry inhibition, cell reporter; calls by dose curve; tested in HEK293 cells; further: potency means the concentration at half of the fitted maximal effect; nearly all actives have a fitted effect of over 50% in size
The depositor's hits bear a star; ? = inconclusive; · = not tested or not shown; ! = not active in a repeat; [ ] = dose if it differs, or a comment. Sampled rows, rich in hits. Any-hit rate of the full collection: about 7.9%. On the % scale 0 is the no-effect control and ±100 the full control effect.

SMILES	HCMV antiviral	Marburg entry inh	FMDV inh	HCV inh	LASV entry inh
CCOc1ccc(OCc2ccc(C(=O)N/N=C(\C)c3ccccn3)cc2)cc1	-85.4*	7.94µM*	-18.2%	?	11.2µM*
Cc1ccc2nc(C3CCCCC3)c(Cc3ccccc3C(F)(F)F)n2c1	-69.8*	·	-24.3%	·	·
Cc1ccc2c(=O)cc(C(=O)Nc3sc4c(c3C(=O)NCc3cccnc3)CCCC4)oc2c1C	16.4	8.5%[46.1 µM]	-16.0%	·	2.5%[46.1 µM]
CCC(Cc1ccccc1)NC(=O)Cn1ncc2c3ccccc3n(Cc3ccc(F)cc3)c2c1=O (stereo not given)	?	-20.6%[46.1 µM]	-5.9%	·	1.6%[46.1 µM]
COCCCNC(=O)C[C@@H]1C[C@@]2(C(=O)OC)CC(C)(C)CC=C2N(Cc2ccc3c(c2)OCO3)C1=O	-62.4*	·	0.6%	·	·
CCCC(=O)N1CC2(CCN(C)CC2)c2c(n(C)c3cc(OC)ccc23)[C@H]1CO	17.2	·	·	·	·
CC(=O)N1c2ccc(S(=O)(=O)N3CCCCCC3)cc2CC1C(=O)NCc1ccccc1 (stereo not given)	-1.3	·	6.4%	·	1.4%[46.1 µM]
CCOc1ccc(/C=C/C(=O)c2cc(Br)ccc(=O)c2O)cc1	1.9	?	?	?	?
COc1c(OC(C)=O)ccc(/C=C/c2ccc3cccc(OCc4ccccc4)c3n2)c1[N+](=O)[O-]	11.9	?	-4.9%	7.08µM*	?
COc1ccc(N2CCN(CCCN)CC2)cc1	18.6	?	-19.5%	10µM*	?
CCCCNC(=O)C(C)(C)n1cc(NC(=O)Cc2ccc(F)cc2)cn1	1.8	·	·	·	·
O=C(NCC(c1cccnc1)N1CCc2ccccc2C1)C(=O)Nc1ccc(Cl)cc1 (stereo not given)	-37.9	·	?	·	13.5%[46.1 µM]
Cc1cccc2sc(N3CCN(C(=O)c4ccco4)CC3)nc12	46.3	·	9.3%	·	15.7%[46.1 µM]
O=C(Nc1nc2ccccc2[nH]1)c1cccc(Cl)c1	97.6	·	15.6%	-19.8%	·
O=C(CCn1cnc2ccccc2c1=O)Nc1cccc(Cl)c1	0.8	15.9%	4.9%	3.8%	-8.3%
COCC1CCCN(Cc2cn(Cc3ccccc3)nc2-c2cc3ccccc3o2)C1 (stereo not given)	-77.7*	2.51µM*	-13.1%	?	?
COc1ccc(N(CC(=O)N/N=C/c2ccco2)S(=O)(=O)c2ccccc2)cc1	-21.8	11.9%	·	2.5%	5.0%
Cc1ccc(C)c(Cn2nc(-c3ccccc3)ccc2=O)c1	-26.0	?	-11.1%	31.6µM*	-13.2%[46.1 µM]
Cc1[nH]n2c(=O)cc(-c3ccccc3Cl)nc2c1-c1ccccc1	-93.6*	-25.3%[46.1 µM]	-22.7%	·	?
Cc1ccc(C(=O)Nc2ccc(S(=O)(=O)O)c3cc(S(=O)(=O)O)cc(S(=O)(=O)O)c23)cc1NC(=O)c1cccc(NC(=O)Nc2cccc(C(=O)Nc3cc(C(=O)Nc4ccc(S(=O)(=O)O)c5cc(S(=O)(=O)O)cc(S(=O)(=O)O)c45)ccc3C)c2)c1	·	3.15µM*	-12.5%	·	8.88µM*
Cc1ccc2c(c1)[C@H]1[C@H](CO2)[C@H](c2ccccc2)[C@]2(C)C(=O)Nc3ccc(Cl)cc3C(=O)N12	-32.7	·	-23.1%	?	·
COc1ccc2c(c1)Cc1sc(NC(=O)c3cccc(C)c3)nc1-2	-69.6*	8.3%[46.1 µM]	5.3%	·	-0.2%[46.1 µM]
CC(C)(C)c1ccc(Oc2ccc(NC(=O)c3ccccc3C(=O)O)cn2)cc1	-62.6*	·	?	?	·
COc1cccc(OCCN2CCN(c3ncnc4c3cnn4-c3ccccc3)CC2)c1	0.2	?	?	7.08µM*	-17.7%
Nc1c(Cl)ncnc1NCCc1ccc(O)cc1	-69.8*	·	-25.3%	6.31µM*	·
SMILES	HCMV antiviral	Marburg entry inh	FMDV inh	HCV inh	LASV entry inh
O=C(CSc1ncccn1)NCC1Cc2cccc(-c3ncccn3)c2O1 (stereo not given)	·	·	6.2%	·	·
CN1CCN(c2nc3cc(C(F)(F)F)ccc3n3cccc23)CC1	?	8.91µM*	-17.1%	?	?
CCOC(=O)c1c(C)oc2nc(C)nc(N3CCN(c4ccccc4)CC3)c12	?	·	28.2µM*	·	-11.7%[46.1 µM]
COc1ccc2c(c1)NC(c1ccc(OCC(C)C)cc1)=NC(c1ccncc1)=N2	11.5	-1.1%[46.1 µM]	13.6%	·	12.4%[46.1 µM]
CNc1ccc2ncc(-c3cccc(C(=O)N(C)C)c3)n2n1	-75.2*	·	-3.7%	·	·
CCCCN(C)C(=O)c1ccc(Nc2nc(C(N)Cc3ccc(C(F)(F)F)cc3)cs2)nc1 (stereo not given)	-75.8*	·	-23.2%	·	·
COC(=O)c1c(NC(=O)COc2c(C)cccc2C)sc2c1CCCC2	-2.1	·	-28.7%	·	16.8%[46.1 µM]
CCS(=O)(=O)N1CC2(C1)CN(S(=O)(=O)c1cccc(OC)c1)[C@@H](CO)c1[nH]c3cc(OC)ccc3c12	-4.4	·	·	·	·
O=C(c1cnn(-c2nccc(-c3ccccc3F)n2)c1C1CC1)N1CCN(CCO)CC1	·	·	-2.0%	·	·
NC[C@@H]1O[C@H](O[C@H]2[C@H](O)[C@H](O[C@H]3[C@@H](O)[C@H](N)C[C@H](N)[C@H]3O[C@H]3O[C@H](CN)[C@H](O)[C@H](O)[C@H]3N)O[C@@H]2CO)[C@@H](N)[C@@H](O)[C@@H]1O	·	·	-15.0%[16.9 µM]	·	·
CC(=O)c1cccc(NC(=O)c2ccc3c(=O)n4c(nc3c2)CCCCC4)c1	?	-11.3%	1.6%	?	6.7%
O=S(=O)(c1ccc(Cl)c(Cl)c1)c1snnc1-c1ccccc1	·	5.01µM*	?	?	7.08µM*
O=C(N/N=C/c1ccco1)c1cc(-c2cccc(Br)c2)nc2ccccc12	-62.6*	?	-6.4%	?	?
CC[C@]12c3[nH]c4ccc(OC)cc4c3CCN1C(=O)C(CC(=O)NCc1ccc(OC)c(OC)c1)C[C@@H]2C(=O)N1CCN(C(=O)C2CC2)CC1 (stereo not given in full)	6.3	0.0%	-21.2%	-17.5%	·
COc1ccccc1-c1cc(C(F)(F)F)nc(S(=O)(=O)CCCC(=O)NC(C)C)n1	-22.0	?	8.91µM*	?	?
COc1cccc(/C=C/C(=O)c2ccc3c(c2)OCO3)c1OC	·	-18.4%	26.2%	-6.9%	14.4%
NC(=O)C1C(=O)c2ccccc2C1(C[N+](=O)[O-])c1ccccc1 (stereo not given)	-101.1*	-0.8%[46.1 µM]	-1.9%	-1.1%	-24.0%[46.1 µM]
O=C(O)c1ccccc1-c1oc2cc(O)ccc2c(=O)c1Oc1ccccc1	·	·	0.0%	·	·
O=C(NCc1ccc(F)cc1)c1ccccc1OCc1ccccc1	-63.4*	?	?	-28.0%	?
COc1cc(OC)c(NC(=O)c2ccoc2C)cc1Cl	19.0	?	1.3%	?	-7.5%
O=C(Nc1ccccc1)N1CCC(c2nc(-c3ccc(S(=O)(=O)N4CCOCC4)cc3)no2)CC1	-37.6	?	?	10µM*	?
C/C(=N\NC(=O)CNC(=O)c1ccc2c(c1)OCCO2)c1ccco1	23.6	-16.0%	22.6%	10.4%	?
Cc1ccc(C(=O)Nc2nc(-c3ccccn3)cs2)s1	-99.6*	·	-12.7%	?	·
COC(=O)c1ccc(COc2cc(O)c3c(c2)OC(C)(C)CC3=O)cc1	-7.9	-9.5%	-20.7%	-26.2%	-6.2%
CC(C)c1ccc(/C=N/n2c(-c3ccccc3)n[nH]c2=S)cc1	-65.9*	·	3.0%	-9.1%	·
SMILES	HCMV antiviral	Marburg entry inh	FMDV inh	HCV inh	LASV entry inh
O=C(CN1C(=O)CCC1=O)Nc1nc(-c2ccccn2)cs1	-61.9*	·	-5.4%	?	·
COC(=O)c1ccc(NC(=O)c2c(NCc3ccc(OC)c(OC)c3)sc3c2CCCC3)cc1	-66.8*	·	-1.3%	·	-13.0%[46.1 µM]
COc1ccc(OC)c(C2C(C(=O)Nc3ccc(C)cc3C)=C(C)Nc3c(C(=O)Nc4ccc(F)cc4)cnn32)c1 (stereo not given)	2.7	·	-2.1%	·	8.3%[46.1 µM]
Cc1onc(-c2ccccc2Cl)c1C(=O)N(C)C1CCCCC1	-65.9*	·	-8.1%	-18.7%	·
CC1CC(C)CN(S(=O)(=O)c2ccc3oc(=O)ccc3c2)C1 (stereo not given)	-5.9	·	-21.5%	-2.0%	·
Cc1ccc(S(=O)(=O)NC(=O)Nc2ccc(N(C)C)cc2)cc1	-17.9	?	23.6%	?	12.6µM*

Screening data (PubChem BioAssay)
